The text below walks through data of PubChem BioAssay (NCATS).

Results filed as inconclusive are left out. Active and inactive are the calls of the source. Calls come from the whole dose curve; as a rule, active = well fitted inhibition curve with a large enough effect; inconclusive = small, poorly fitted or top-dose-only effect, or effect the other way; inactive = flat fitted curve, though single readings scatter.
% is set by controls: 0 for no effect and ±100 for the full control effect; potency is the fitted concentration of half-maximal effect.

The nature of this assay: Quantitative high throughput screen for delayed death inhibitors of the malarial parasite plastid, 48 hour incubation (AID 488752). Note: nearly all actives have a fitted effect of over 65% in size. The following applies: Plasmodium falciparum growth; series mostly up to 28.7 µM; activity change, negative = inhibition: at the top concentration. An excerpt: NIH Molecular Libraries Probe Production Network [MLPCN]
NIH Chemical Genomics Center [NCGC]
Assay Provider: David Fidock and Eric Ekland, Columbia University
The goal of this screen is to discover new antimalarial compounds that act by inhibiting the development of the apicoplast in the malarial parasite Plasmodium falciparum. The biochemical processes that make this organelle essential for erythrocytic stage parasites are not well understood. However, antibiotics, such as azithromycin and tetracycline, which target the apicoplast translational machinery, have a potent antimalarial effect.
We have developed a cell-based assay that measures parasite growth based on the expression of an integrated copy of a firefly luciferase reporter. To detect small molecules that cause this 'delayed death' phenotype, erythrocytes infected with the luciferase-expressing parasites were incubated with compounds for either one or two generations, corresponding to 48 and 96 hours, respectively. Compounds that inhibit parasite growth in the second generation, but not the first, should be enriched in antimalarials that target the apicoplast. Growth inhibition is detected by a decrease in luciferase activity
Four microliters of culture medium (RPMI 1640 with 0.5% w/v Albumax (GIBCO), 24 mM sodium bicarbonate and 10 ug/mL gentamycin) were dispensed by a Multi-drop Combi into white solid 1536-well plates (Grenier) and 23 nL compound was added by a pin tool. Four microliters of infected erythrocytes (2% hematocrit, 0.1% parasitemia final concentration) in culture medium were dispensed and the plates incubated for 48 hours at 37 C in 5% CO2. Two microliters of luciferase detection reagent was added and luminescence was detected by a ViewLux (PerkinElmer) reader
Consider `C[N+]1(C)C2CCC1CC(OC(=O)C(CO)c1ccccc1)C2` (stereo not given), for which the Potency entry is “inactive”.
Turning to `Cn1cnc(CCN)c1`, the “activity change, negative = inhibition” value is 1.11% (inactive).
On the same count and under the same terms, the result for `NC1CC1c1ccccc1` (stereo not given) reads 9.9% (inactive).
Take `CN1C2CCC1CC(OC(=O)c1cc(Cl)cc(Cl)c1)C2` (stereo not given): the “activity change, negative = inhibition” value was -22.9% (inactive).
The same measure, in the same setting: the same measure for `NCCc1c[nH]c2ccccc12`: -1.35% (inactive); for `NC1CCc2cc(O)c(O)cc2C1` (stereo not given): 7.22% (inactive); for `Cc1nccc2c1[nH]c1ccccc12`: -1.07% (inactive).
As to `NC(=O)CN1CC(O)CC1=O` (stereo not given), the “activity change, negative = inhibition” value was 10.3% (inactive).
Regarding `NC(CCP(=O)(O)O)C(=O)O` (stereo not given), the “activity change, negative = inhibition” value was 12% (inactive).
Same read-out and setting: the result for `NCc1cc(=O)[nH]o1` reads -9.82% (inactive).
As for `CC[C@@H]1C(=O)OC[C@@H]1Cc1cncn1C`, the Potency result is “inactive”.
With `COc1cc(C(O)CN)ccc1O` (stereo not given), the “activity change, negative = inhibition” value was 9.85% (inactive).
On to `CC[C@@]1(O)C(=O)OCc2c1cc1n(c2=O)Cc2cc3ccccc3nc2-1`, for which the Potency is 2.33 µM (active).
For the molecule `CC(=O)[C@H]1CCC2C3CC[C@H]4C[C@H](O)CC[C@]4(C)C3CC[C@@]21C` (stereo not given in full), the “activity change, negative = inhibition” value was -25% (inactive).
Still for that read-out and setting: the result for `CNCCc1ccc(O)c(O)c1` reads -14.1% (inactive); that for `NC(CP(=O)(O)O)C(=O)O` (stereo not given), -4.31% (inactive).
On to `CCCN(CCC)[C@@H]1CCc2ccc(O)cc2C1`, for which the “activity change, negative = inhibition” value is -8.44% (inactive).
Regarding `CCCCc1ccc(C(=O)O)nc1`, the “activity change, negative = inhibition” value is -5.55% (inactive).
`O=C(O)[C@@H]1CCN1`: the “activity change, negative = inhibition” value was -0.798% (inactive).
For the molecule `CCCN1CCO[C@@H]2c3cc(O)ccc3OC[C@H]21`, the Potency result is “inactive”.
Turning to `C=CCN1CC[C@]23CCCCC2[C@H]1Cc1ccc(O)cc13` (stereo not given in full), the “activity change, negative = inhibition” value is 10.9% (inactive).
The same measure, in the same setting: the result for `Clc1cnc(Oc2ccc(Oc3ncc(Cl)cc3Cl)cc2)c(Cl)c1` reads 5.08% (inactive); that for `O=C1CCCN1CC#CCN1CCCC1`, 10% (inactive); that for `CC(C)Oc1cccnc1N(C)C1CCN(Cc2ccccc2)CC1`, 13.5% (inactive).
As to `C[N+](C)(C)CC(=O)O`, the “activity change, negative = inhibition” value was 1.85% (inactive).
`S=C(NC1CCCCC1)N1CCC(c2cnc[nH]2)CC1`: the “activity change, negative = inhibition” value was -4.62% (inactive).
For the molecule `NC(N)=NOCCC(N)C(=O)O` (stereo not given), the “activity change, negative = inhibition” value was -11.7% (inactive).
For the molecule `C[C@]12N[C@H](Cc3ccccc31)c1ccccc12`, the “activity change, negative = inhibition” value is 26.6% (inactive).
With `C#CCOC(=O)C1=CCCN(C)C1`, the “activity change, negative = inhibition” value was -20.1% (inactive).
In the case of `CC(Cc1ccc(O)cc1)NCC(O)c1cc(O)cc(O)c1` (stereo not given), the “activity change, negative = inhibition” value was 7.49% (inactive).
With `C[C@@H](N)Cc1cnc[nH]1`, the “activity change, negative = inhibition” value was 1.83% (inactive).
On the same count and under the same terms, the same measure for `CCCN1CCC[C@H](c2cccc(O)c2)C1`: 1.34% (inactive).
In the case of `NC(=NCCC[C@H](N)C(=O)O)N[N+](=O)[O-]`, the “activity change, negative = inhibition” value was 0.76% (inactive).
As to `CS(=N)(=O)CC[C@H](N)C(=O)O` (stereo not given in full), the “activity change, negative = inhibition” value is 4.78% (inactive).
Take `C[C@@H]1O[C@H](C[N+](C)(C)C)C[C@H]1O`: the “activity change, negative = inhibition” value is -2.54% (inactive).
Still for that read-out and setting: the same measure for `CNCCc1c[nH]c2ccc(O)cc12`: 9.32% (inactive); for `O=C(O)Cc1cnc[nH]1`: 1.79% (inactive); for `CC1=NN=C(c2ccc(N)cc2)c2cc3c(cc2C1)OCO3`: 9.21% (inactive).
Regarding `O=C(O)CC[N+](=O)[O-]`, the “activity change, negative = inhibition” value is -0.81% (inactive).
Consider `CC(=O)NCCc1c[nH]c2ccccc12`, for which the “activity change, negative = inhibition” value is 7.33% (inactive).
